Screening data deposited in PubChem BioAssay by several laboratories.
NALP3 yeast inh: NALP3 inhibition in yeast | Yeast reconstituted NLRP3/ASC/caspase-1, beta-gal luminescence, 24 h | inhibition, % at 10 µM | actives 0.39% (n = 330,000);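 active = inhibition of 50% or more; inactive = inhibition below 50%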;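 also: plate controls were induced DMSO wells for no effect and uninduced yeast grown without galactose for full effect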
tim10-1 inh: growth inhibitors of tim10-1 mutant yeast; S. cerevisiae tim10-1 ts strain growth, BacTiter-Glo, 24 h; inhibition, % at 20 µM; actives 2.2% (n = 330,000); AID 463190;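 active = inhibition of at least 40%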;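 also: mutant grown at 25 °C; 0% = DMSO wells with yeast and 100% = wells holding no yeast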
PfHsp90 yeast 2: reduces growth (ATP signal) of yeast expressing P. falciparum Hsp90; S. cerevisiae expressing PfHsp90, BacTiter-Glo ATP, 48 h; yeast lacking PDR1 and PDR3 efflux regulators; inhibition, % at 9.4 µM; actives 0.32% (n = 310,000); AID 504621;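 active = every replicate shows inhibition above about 80%, whatever the replicate mean, limit read from the data; inconclusive = mean inhibition reaches the set limit but some replicate falls short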;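 also: 0% = DMSO neutral controls and 100% = 20 µM radicicol positive controls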
SKKanGAS inh: blocks kanamycin growth of S. pyogenes SKKanGAS strain. BacTiter-Glo, 6 h. inhibition, % at 7.5 µM. actives 1.3% (n = 300,000). AID 1662;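 active = mean replicate score, as percent of positive control median, at least 50; inconclusive = mean below 50 but one replicate at or above 50; inactive = mean and every replicate below 50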;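 also: strain carries kanamycin resistance gene driven by streptokinase promoter and grows in 40 µg/ml kanamycin; loss of luminescence reflects streptokinase promoter inhibition or plain growth inhibition; 0% = median of DMSO wells and 100% = positive control at its reference dose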
tim23-1 inh: inhibits growth of tim23-1 mutant yeast | inhibition, % at 20 µM | S. cerevisiae tim23-1 growth, BacTiter-Glo luminescence, 24 h | AID 463212 | actives 1.3% (n = 330,000);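 active = growth inhibition of the mutant yeast at or above 50%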;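 also: temperature-sensitive mutant grown at 25 °C; plate controls were DMSO-treated mutant yeast for no effect and medium wells lacking yeast for full effect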
TIM10 inh: growth inhibitors of TIM10 yeast strain; inhibition, % at 10 µM; S. cerevisiae TIM10 strain growth, BacTiter-Glo luminescence, 24 h; actives 1.4% (n = 330,000);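 active = inhibition of 40% or more at the single tested concentration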;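 also: wild-type TIM10 isogenic control strain grown at permissive 25 °C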
* marks the source's active call; other numbers are inactive results; u = inconclusive; x = no result shown. In the library only some 4.6% were active in any assay of this set; here they are far more common.

SMILES	NALP3 yeast inh	tim10-1 inh	PfHsp90 yeast 2	SKKanGAS inh	tim23-1 inh	TIM10 inh
COc1cc(/C=C/C(=O)NC(C)C2CC3CCC2C3)cc(OC)c1OC (centres undefined)	13	4	-13	15	27	11
COc1ccc(C2Oc3ccccc3C3=C2C(c2cccs2)n2ncnc2N3)cc1 (centres undefined)	-1	26	-148	78*	33	24
COc1ccc2oc(C(=O)Nc3nc(-c4ccccn4)cs3)c(C)c2c1	6	6	2	84*	8	-4
COc1ccc(C(=O)Nc2nnc(-c3ccccc3)o2)cc1OC	15	10	-16	50*	5	2
CCc1nc(Nc2ccncc2)c2oc3ccccc3c2n1	-3	6	5	0	-2	6
CC(C)(C)CN1CCNC(=O)C1CC(=O)N1CCN(c2ccccc2)CC1 (centres undefined)	-14	3	3	-5	16	10
Cc1nonc1C(=O)N/N=C/c1ccc([N+](=O)[O-])o1	31	23	-11	-5	34	28
Cn1c(CNc2ccc(Cl)cc2)nnc1SCC#N	4	8	2	3	3	-3
CCOC(=O)c1cnc(-n2nc(C)cc2C)nc1NNc1nc(-c2ccccc2)cc(-c2ccccc2)n1	4	20	-6	105*	20	11
CCS(=O)(=O)N1Cc2ccccc2CC1C(=O)Nc1nnc(SCc2ccc(F)cc2)s1 (centres undefined)	22	35	-30	54*	19	32
C=CCN1C(=O)/C(=C/c2ccc(OC(C)=O)c(OCC)c2[N+](=O)[O-])SC1=S	x	x	-47	77*	x	x
c1ccc(CNc2nc(CN3CCOCC3)nc3scc(-c4ccccc4)c23)cc1	19	25	-15	-1	46	36
COc1cc(C(=O)Nc2ccc(-c3nc4cc(C)ccc4o3)c(O)c2)cc(OC)c1OC	16	36	-6	103*	34	10
O=C1CC(NS(=O)(=O)c2cc(F)ccc2F)CN1c1cccc(F)c1 (centres undefined)	-1	8	0	5	12	1
O=C(O)c1cn(C2CC2)c2cc(N3CCN(S(=O)(=O)c4ccc5c(c4)OCCO5)CC3)c(F)cc2c1=O	6	3	-37	121*	-2	-2
CCOC(=O)N1CCN(c2ncnc3scc(-c4ccccc4)c23)CC1	8	32	19	4	28	9
O=C(Cn1cnc2scc(-c3ccc(Br)cc3)c2c1=O)N1CCOCC1	-10	5	14	-3	-2	7
Cc1ccc(NC(=S)N(Cc2ccc(Br)cc2)Cc2ccc(C(=O)O)cc2)cc1C	21	12	-14	53*	23	14
CCOCc1nnc(NC(=O)C2CC(=O)N(C3CCCC3)C2)s1 (centres undefined)	12	-16	-21	2	-2	3
COC(=O)c1nn(-c2ccc(OC)cc2)c(=O)cc1O	26	-8	10	4	15	-12
COc1cc(/C=N/N(c2ccccc2)c2ccccc2)ccc1O	15	-5	3	25	47	2
Fc1ccccc1N=C1NN=C(c2ccccc2)CS1	24	18	x	67*	20	-4
COc1cccc2c1nc(C)c1cc(C)oc12	-5	21	-16	-5	17	6
CC1=C(C)/C(=N\OS(=O)(=O)c2ccc(C)cc2)C=CC1=O	x	x	110*	x	x	x
O=C(Nc1nc2c(Cl)ccc(Cl)c2s1)C1CC1	8	40	19	6	30	35
SMILES	NALP3 yeast inh	tim10-1 inh	PfHsp90 yeast 2	SKKanGAS inh	tim23-1 inh	TIM10 inh
Oc1c(Br)cc(Br)c2cccnc12	x	x	107*	x	x	x
CC(C)=CCOc1ccc([C@@H]2COc3c(ccc4c3C=CC(C)(C)O4)C2)c(O)c1	16	5	x	100*	8	7
CCn1c(=O)c(C(=O)NCCCc2ccccc2)c(O)c2ccccc21	15	-36	11	5	0	-15
COc1ccc(/C=N/Nc2nc(Nc3ccccc3)nc(N3CCCC3)n2)cc1	12	10	-11	56*	24	-2
CSCC[C@H](NC(=O)c1nn(C)c(=O)c2ccccc12)c1nc2ccccc2[nH]1	13	-11	13	74*	2	-16
CC(=O)Nc1sc(N)nc1-c1ccccc1	-1	-3	-8	-3	3	2
Cc1cc(Oc2ccc(Cl)cc2)nc(-c2ccccc2O)n1	14	10	14	53*	10	11
O=C1/C(=C/c2cccnc2)SC(=NCc2ccccc2)N1Cc1ccccc1	5	-5	34	54*	5	23
Cc1cc(F)ccc1S(=O)(=O)Nc1ccccc1C(=O)Nc1ccccc1-c1nc2ccccc2[nH]1	6	12	9	58*	25	19
CCc1nc(N2CCCCC2C(=O)O)c2oc3ccccc3c2n1 (centres undefined)	-6	6	-16	-6	3	4
O=[N+]([O-])c1ccc(S(=O)Cc2ccccc2)c([N+](=O)[O-])c1 (centres undefined)	x	x	137*	x	x	x
Cn1nc(C(F)(F)F)c(-c2ccc(Br)cc2)c1NC(=O)c1cccnc1	21	23	-6	41	9	12
Cc1ccc(CN2CCN(c3cccc4[nH]ccc34)CC2)cc1	9	31	3	-2	20	10
Cc1nc2c(-c3ccccc3)c[nH]n2c(=O)c1Cc1ccccc1	4	-8	-43	71*	8	-13
O=C(Nc1ncc(Cc2ccc(SC(F)F)cc2)s1)c1ccccc1	-11	14	0	82*	7	30
Cc1cc(C)c(OCC(=O)OCC(=O)N2c3ccccc3CC2C)c(C)c1 (centres undefined)	19	14	5	1	27	5
CC(C)Oc1ccc(Br)cc1/C=N\NC(N)=S	-8	22	-24	-5	22	13
Cc1ccc(S(=O)(=O)N2CCCCC2)cc1C(=O)N1CCCCCC1	19	-3	13	x	22	12
COc1ccc(Cl)cc1Nc1nc(NCCO)nc(N2CCCC2)n1	23	28	5	-3	4	32
Cc1cccc(Nc2nc(-c3ccc(F)c(C)c3)cs2)n1	20	-6	-22	72*	49	24
CC(C)Oc1ccc(C(=O)Nc2nc3ccccc3[nH]2)cc1	11	-11	52	55*	13	17
O=C(NCCCn1cccn1)c1cc(COc2ccc(F)cc2Cl)on1	6	24	-12	-1	0	24
Cc1cc(C)c2nc(N3C(=O)C(O)=C(C(=O)c4ccco4)C3c3ccco3)sc2c1 (centres undefined)	4	6	-48	78*	27	-1
COc1cc(/C=C/C(=O)OCC(=O)c2c(N)n(C)c(=O)n(C)c2=O)ccc1O	10	19	4	58*	-4	0
O=C(Cc1csc(NC(=O)Nc2cccc(Cl)c2)n1)NCc1ccccn1	23	5	x	86*	21	3
O=C(OCC(=O)N1CCN(C(=O)c2ccco2)CC1)c1cc(-c2ccccc2)nc2ccccc12	9	2	101*	-3	40	9
